PubChem BioAssay (Tox21)
Records with an inconclusive call do not appear. The source made the active and inactive calls. Unless noted, calls come from the whole dose curve; as a rule, active = well fitted curve in the direction sought with a large enough effect in the repeat runs; inconclusive = weak or mixed curves; inactive = no such curve, though single readings can be large; an effect the other way counts as inactive or inconclusive.

Assays:
[1] = molecular target: Peroxisome proliferator-activated receptor delta (Homo sapiens) (UniProt Q03181); experiment: qHTS assay to identify small molecule agonists of the peroxisome proliferator-activated receptor delta (PPARd) signaling pathway (AID 743212; calls by dose curve;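 note: HEK293H cells with PPARd UAS beta-lactamase reporter GeneBLAzer system; % is set by controls: 0 for no effect and ±100 for the full control effect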)
Procedure, shortened: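 Beta-lactamase reporter read by fluorescence (LiveBLAzer B/G FRET, 2 h, room temperature). Test agents, in DMSO, incubated at 37 C with PPARd-bla HEK293H cells.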

[2] = molecular target: Bile acid receptor (Homo sapiens) (UniProt Q96RI1); experiment: qHTS assay to identify small molecule antagonists of the farnesoid-X-receptor (FXR) signaling pathway (AID 743217; active = well fitted inhibition curve with a large enough effect in the signal ratio in the repeat runs, not every such curve was filed as active; the % refers to the signal ratio; note: % is set by controls: 0 for no effect and ±100 for the full control effect)
Procedure, shortened: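 Test compounds are pin-transferred onto FXR-bla HEK 293T cells, then chenodeoxycholic acid is added at 50 uM final. After 16 h at 37 °C, LiveBLAzer B/G substrate is applied for 2 h at room temperature and fluorescence read.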

[3] = qHTS assay to identify small molecule agonists of the farnesoid-X-receptor (FXR) signaling pathway - cell viability counter screen (AID 743218); note: nearly all actives have a fitted effect of over 45% in size; note: potency is the fitted concentration of half-maximal effect
Procedure, shortened: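 Quantitative HTS counter screen measuring ATP-based viability via CellTiter-Glo luminescence in HEK 293T cells carrying a UAS-driven beta-lactamase reporter, after 16 h compound exposure at 37 C.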

[4] = molecular target: Bile acid receptor (Homo sapiens) (UniProt Q96RI1); experiment: qHTS assay to identify small molecule agonists of the farnesoid-X-receptor (FXR) signaling pathway (AID 743220; active = well fitted activation curve with a large enough effect in the signal ratio in the repeat runs, not every such curve was filed as active; the % refers to the signal ratio; note: % is set by controls: 0 for no effect and ±100 for the full control effect)
Procedure, shortened: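 FXR-UAS-bla HEK 293T cells carrying a UAS-driven beta-lactamase reporter were plated for 5 h at 37C/5% CO2, then exposed to DMSO-dissolved Tox21 10K compounds for 16 h at 37C. A LiveBLAzer B/G FRET substrate was loaded for 2 h at room temperature before fluorescence reading.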

[5] = qHTS assay to identify small molecule antagonists of the farnesoid-X-receptor (FXR) signaling pathway - cell viability counter screen (AID 743221; active = well fitted cell-killing curve with a large enough effect in the repeat runs, not every such curve was filed as active; note: nearly all actives have a fitted effect of over 50% in size; note: potency is the fitted concentration of half-maximal effect)
Procedure, shortened: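 Here viability was scored by luminescence after CellTiter-Glo addition to wells already read for beta-lactamase. Prior treatment: compound plus CDCA (50 uM final), 16 h, 37 C, HEK 293T FXR-bla cells.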

[6] = qHTS assay to identify small molecule antagonists of the vitamin D receptor (VDR) signaling pathway - cell viability counter screen (AID 743225); note: nearly all actives have a fitted effect of over 50% in size; note: potency is the fitted concentration of half-maximal effect
Procedure, shortened: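 Compounds were pinned onto VDR-bla HEK 293T cells together with 1-alpha,25-dihydroxyvitamin D3 at 3 nM final. After 16 h at 37C and 5% CO2 plus the reporter readout, cell viability was measured by CellTiter-Glo luminescence (30 min, room temperature).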

[7] = qHTS assay to identify small molecule agonists of the endoplasmic reticulum stress response signaling pathway (AID 1159516; active = well fitted activation curve with a large enough effect in the signal ratio in the repeat runs, not every such curve was filed as active; the % refers to the signal ratio; note: % is set by controls: 0 for no effect and ±100 for the full control effect)
Procedure, shortened: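 Fluorescence at 460 and 530 nm (405 nm excitation) reports beta-lactamase from an ER stress response element in HeLa cells treated 5 hr at 37 C.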

[8] = qHTS assay to identify small molecule agonists of the endoplasmic reticulum stress response signaling pathway - cell viability counter screen (AID 1159517; calls by dose curve; note: series mostly up to about 61 µM; % is set by controls: 0 for no effect and ±100 for the full control effect; nearly all actives have a fitted effect of over 50% in size)
Procedure, shortened: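 Cytotoxicity of test compounds toward ESRE-bla HeLa cells was assessed after 5 hr exposure. The luminescent CellTiter-Glo signal was measured 30 min after reagent addition.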

[9] = qHTS assay to identify small molecule antagonists of the retinoid-related orphan receptor gamma (ROR-gamma) signaling pathway - cell viability counter screen (AID 1159520); note: nearly all actives have a fitted effect of over 50% in size; note: potency is the fitted concentration of half-maximal effect
Procedure, shortened: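 Tet-on ROR gamma CHO cells (1,000/well) were plated 4 hr, given compounds in DMSO for 2 hr at 37 C, then induced with 1 uM final doxycycline for 16 hr. Viability was read as ATP by CellTiter-Glo luminescence after 30 min.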

[10] = molecular target: Nuclear receptor ROR-gamma (Homo sapiens) (UniProt P51449); experiment: qHTS assay to identify small molecule antagonists of the retinoid-related orphan receptor gamma (ROR-gamma) signaling pathway (AID 1159521; note: nearly all actives have a fitted effect of over 50% in size; note: potency is the fitted concentration of half-maximal effect)
Procedure, shortened: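 Test compounds were applied to Tet-on RORγ CHO cells 2 h ahead of doxycycline hyclate (1 uM final). Luciferase reporter activity was quantified by luminescence after 16 h at 37 C and 5% CO2.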

[11] = qHTS assay to identify small molecule agonists of the AP-1 signaling pathway - cell viability counter screen (AID 1159525; calls by dose curve; note: nearly all actives have a fitted effect of over 55% in size)
Procedure, shortened: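 Each titration point was normalised to DMSO and tetra n-octyl ammonium bromide controls. The read was Cell Titer Glo luminescence after 30 min at RT, following 5 h compound exposure of ME-180 AP-1-bla cells at 37 °C.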

[12] = qHTS assay to identify small molecule agonists of the RXR signaling pathway - cell viability counter screen (AID 1159529); note: nearly all actives have a fitted effect of over 50% in size; note: potency is the fitted concentration of half-maximal effect
Procedure, shortened: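 Compounds dissolved in DMSO were pinned onto HEK 293T cells carrying a beta-lactamase reporter under RXR-alpha control and incubated 16 hr. Cytotoxicity was then quantified by CellTiter-Glo luminescence.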

[13] = qHTS assay to identify small molecule antagonists of the retinoid acid receptor (RAR) signaling pathway - cell viability counter screen (AID 1159551); note: % is set by controls: 0 for no effect and ±100 for the full control effect; nearly all actives have a fitted effect of over 35% in size
Procedure, shortened: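 In this counter screen, the RARE-luciferase line C3RL4 was exposed for 6 h at 37 C and 5% CO2 to compounds with retinol at 1 uM final. Cellular ATP, read by luminescence, served as the viability measure.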

[14] = molecular target: Peroxisome proliferator-activated receptor delta (Homo sapiens) (UniProt Q03181); experiment: qHTS assay to identify small molecule antagonists of the peroxisome proliferator-activated receptor delta (PPARd) signaling pathway (AID 743215; active = well fitted inhibition curve with a large enough effect in the signal ratio in the repeat runs, not every such curve was filed as active; the % refers to the signal ratio)
Procedure, shortened: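 Here, a reporter line (HEK293H, beta-lactamase under a UAS) measures PPARd signaling. Compounds are tested against agonist L165041 at 300 nM final concentration over 17 h at 37 C, with fluorescence read after substrate.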

[15] = qHTS assay to identify small molecule agonists of the vitamin D receptor (VDR) signaling pathway - cell viability counter screen (AID 743224); note: nearly all actives have a fitted effect of over 50% in size; note: potency is the fitted concentration of half-maximal effect
Procedure, shortened: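 CellTiter-Glo viability readout on VDR-bla cells, measured after 16 h of compound treatment at 37C in the same wells.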

[16] = qHTS assay to identify small molecule agonists of the AP-1 signaling pathway (AID 1159526; calls by dose curve; note: % is set by controls: 0 for no effect and ±100 for the full control effect)
[17] = qHTS assay to identify small molecule antagonists of the peroxisome proliferator-activated receptor delta (PPARd) signaling pathway - cell viability counter screen (AID 743213); note: nearly all actives have a fitted effect of over 50% in size; note: potency is the fitted concentration of half-maximal effect
Procedure, shortened: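 HEK293H cells with the PPARd UAS-bla reporter, co-treated 17 h at 37 C with compounds and L165041 (300 nM final), were lysed with CellTiter-Glo. Luminescence indicated viable cell content.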

[18] = molecular target: Vitamin D3 receptor (Homo sapiens) (UniProt P11473); experiment: qHTS assay to identify small molecule agonists of the vitamin D receptor (VDR) signaling pathway (AID 743222; calls by dose curve; note: % is set by controls: 0 for no effect and ±100 for the full control effect)
Procedure, shortened: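 Tox21 cell reporter format: VDR-bla line, 16 h compound exposure in 5% CO2 at 37C, then fluorescence intensity after 2 h with LiveBLAzer B/G FRET substrate.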

[19] = molecular target: Retinoic acid receptor RXR-alpha (Homo sapiens) (UniProt P19793); experiment: qHTS assay to identify small molecule agonists of the RXR signaling pathway (AID 1159527; calls by dose curve; note: % is set by controls: 0 for no effect and ±100 for the full control effect; nearly all actives have a fitted effect of over 35% in size)
Procedure, shortened: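 Using 9-cis retinoic acid as the reference agonist, chemicals were tested in HEK 293T cells […] for 16 hr; substrate loading lasted 2 hr at room temperature.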

[20] = molecular target: Vitamin D3 receptor (Homo sapiens) (UniProt P11473); experiment: qHTS assay to identify small molecule antagonists of the vitamin D receptor (VDR) signaling pathway (AID 743223; active = well fitted inhibition curve with a large enough effect in the signal ratio in the repeat runs, not every such curve was filed as active; the % refers to the signal ratio; note: % is set by controls: 0 for no effect and ±100 for the full control effect)
Procedure, shortened: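 Inhibition of agonist-driven VDR signalling is scored in VDR-bla cells: 3 nM final 1alpha,25-dihydroxyvitamin D3 plus compound, 16 h at 37C, then beta-lactamase detection by FRET substrate fluorescence after 2 h.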

Bile acid receptor (Homo sapiens), sequence (Q96RI1 whole entry, looked up): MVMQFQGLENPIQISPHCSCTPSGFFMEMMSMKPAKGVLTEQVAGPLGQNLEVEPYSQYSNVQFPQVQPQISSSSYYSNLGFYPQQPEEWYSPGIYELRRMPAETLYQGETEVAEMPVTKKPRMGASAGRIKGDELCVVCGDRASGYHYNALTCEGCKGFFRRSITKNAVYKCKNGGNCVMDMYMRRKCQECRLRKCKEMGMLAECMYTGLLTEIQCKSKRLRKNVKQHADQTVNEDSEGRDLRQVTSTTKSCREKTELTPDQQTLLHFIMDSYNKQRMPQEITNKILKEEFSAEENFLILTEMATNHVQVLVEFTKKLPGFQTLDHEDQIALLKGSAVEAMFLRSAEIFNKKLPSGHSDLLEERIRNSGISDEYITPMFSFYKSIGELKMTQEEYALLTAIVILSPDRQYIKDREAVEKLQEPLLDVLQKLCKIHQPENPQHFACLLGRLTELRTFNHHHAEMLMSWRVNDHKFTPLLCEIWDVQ
Peroxisome proliferator-activated receptor delta (Homo sapiens), sequence (Q03181 whole entry, looked up): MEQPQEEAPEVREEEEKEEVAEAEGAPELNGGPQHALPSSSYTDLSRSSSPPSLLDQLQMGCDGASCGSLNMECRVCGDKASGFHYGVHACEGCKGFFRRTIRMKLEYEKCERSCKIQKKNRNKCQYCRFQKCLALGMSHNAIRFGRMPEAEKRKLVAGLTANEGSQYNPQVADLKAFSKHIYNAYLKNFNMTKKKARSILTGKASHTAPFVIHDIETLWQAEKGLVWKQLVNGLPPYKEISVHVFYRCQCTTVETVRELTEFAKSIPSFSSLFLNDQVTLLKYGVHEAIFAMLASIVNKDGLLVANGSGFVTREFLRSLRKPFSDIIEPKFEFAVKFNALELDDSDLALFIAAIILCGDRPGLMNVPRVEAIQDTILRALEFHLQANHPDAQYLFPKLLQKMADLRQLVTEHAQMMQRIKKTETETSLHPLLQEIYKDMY
Vitamin D3 receptor (Homo sapiens), sequence (P11473 whole entry, looked up): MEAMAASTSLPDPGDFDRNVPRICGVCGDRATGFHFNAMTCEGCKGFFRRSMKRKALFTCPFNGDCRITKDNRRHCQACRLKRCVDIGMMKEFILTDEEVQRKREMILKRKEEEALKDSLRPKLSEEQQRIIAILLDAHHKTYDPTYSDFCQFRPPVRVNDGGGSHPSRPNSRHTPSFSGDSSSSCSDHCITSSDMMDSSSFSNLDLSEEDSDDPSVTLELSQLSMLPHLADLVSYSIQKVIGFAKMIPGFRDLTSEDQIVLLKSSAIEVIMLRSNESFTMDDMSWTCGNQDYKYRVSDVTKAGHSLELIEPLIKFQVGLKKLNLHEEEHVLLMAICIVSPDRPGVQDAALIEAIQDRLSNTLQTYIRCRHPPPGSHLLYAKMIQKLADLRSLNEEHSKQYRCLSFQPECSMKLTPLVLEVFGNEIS
Retinoic acid receptor RXR-alpha (Homo sapiens), sequence (P19793 whole entry, looked up): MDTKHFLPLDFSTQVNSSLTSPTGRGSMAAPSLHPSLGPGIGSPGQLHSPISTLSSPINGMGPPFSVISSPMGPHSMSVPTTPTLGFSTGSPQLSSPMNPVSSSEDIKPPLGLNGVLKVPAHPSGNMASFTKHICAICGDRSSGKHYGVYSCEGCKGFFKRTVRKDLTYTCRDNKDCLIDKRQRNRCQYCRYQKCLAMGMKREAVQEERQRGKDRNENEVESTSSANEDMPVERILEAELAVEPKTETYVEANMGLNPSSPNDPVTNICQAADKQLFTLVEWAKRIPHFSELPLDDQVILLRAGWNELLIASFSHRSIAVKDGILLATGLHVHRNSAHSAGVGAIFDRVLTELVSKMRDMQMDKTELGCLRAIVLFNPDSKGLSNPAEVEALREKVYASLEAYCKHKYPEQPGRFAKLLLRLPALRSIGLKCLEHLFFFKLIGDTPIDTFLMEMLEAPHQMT

N[C@@H](CSSC[C@H](N)C(=O)O)C(=O)O
inactive: activation [1] -7.58% [at 0.55 µM] | activity change, negative = inhibition [2] 8.01% [at 0.55 µM] | viability change, negative = cytotoxic [3] -3.16% [at 0.55 µM] | activation [4] -0.652% [at 0.55 µM] | activity change, negative = cytotoxicity [5] 5.98% [at 0.55 µM] | viability change, negative = cytotoxic [6] 6.19% [at 0.628 µM] | activation [7] -7.2% [at 0.628 µM] | activity change, negative = cytotoxicity [8] 2.61% [at 0.628 µM] | activity, negative = cytotoxicity [9] 0.408% [at 0.349 µM] | activity change, negative = inhibition [10] -16.9% [at 0.35 µM] | viability change, negative = cytotoxic [11] 3.93% [at 0.29 µM] | activity change, negative = cytotoxicity [12] -20.1% [at 0.29 µM] | activity change, negative = cytotoxicity [13] -1.26% [at 0.349 µM]

Cc1ccc(CCn2c3c(c4cc(Cl)ccc42)CN(C)CC3)cn1
inactive: Potency [14] | Potency [4] | Potency [15] | Potency [6] | Potency [7] | Potency [8] | Potency [9] | Potency [10] | Potency [11] | Potency [16] | Potency [13]
active: Potency [12] 16.9 µM

O=C(O)c1cccc(Cl)n1
active: Potency [15] 24.5 µM
inactive: outcome [1] | Potency [3] | Potency [5] | Potency [7] | Potency [8] | Potency [9] | Potency [11] | Potency [16] | Potency [12] | Potency [13]

O=C(c1ccccc1)c1cc(Cl)ccc1O
inactive: Potency [17] | Potency [2] | Potency [3] | Potency [4] | Potency [5] | Potency [18] | Potency [15] | Potency [6] | Potency [7] | Potency [8] | Potency [9] | Potency [10] | Potency [19] | Potency [13]

Cc1cn[nH]c1
inactive: outcome [1] | Potency [17] | Potency [14] | Potency [3] | Potency [5] | Potency [15] | Potency [6] | Potency [7] | Potency [8] | Potency [9] | Potency [11] | Potency [16] | Potency [19] | Potency [12]

CCNc1nc(NC(C)CC)nc(OC)n1 (configuration not stated)
inactive: outcome [1] | Potency [3] | Potency [4] | Potency [5] | Potency [18] | Potency [20] | Potency [6] | Potency [7] | Potency [8] | Potency [9] | Potency [11] | Potency [16] | Potency [19] | Potency [12] | Potency [13]

CCCCCCCC/C=C/CCCOC(C)=O
inactive: outcome [1] | Potency [2] | Potency [3] | Potency [4] | Potency [5] | Potency [18] | Potency [20] | Potency [6] | Potency [7] | Potency [8] | Potency [9] | Potency [10] | Potency [11] | Potency [16] | Potency [12] | Potency [13]

NCCCC(O)(P(=O)(O)O)P(=O)(O)O
inactive: Potency [17] | Potency [3] | Potency [5] | Potency [18] | Potency [20] | Potency [15] | Potency [6] | Potency [7] | Potency [8] | Potency [9] | Potency [11] | Potency [16] | Potency [19] | Potency [12] | Potency [13]

COC(=O)CC(C)CCC=C(C)C (configuration not stated)
inactive: outcome [1] | Potency [2] | Potency [3] | Potency [5] | Potency [18] | Potency [20] | Potency [15] | Potency [6] | Potency [7] | Potency [8] | Potency [9] | Potency [10] | Potency [11] | Potency [12] | Potency [13]

O=C1Nc2ccc(Cl)cc2[C@@](C#CC2CC2)(C(F)(F)F)O1
inactive: outcome [1] | Potency [17] | Potency [14] | Potency [3] | Potency [18] | Potency [20] | Potency [15] | Potency [7] | Potency [8] | Potency [10]
active: Potency [9] 29.8 µM

CCN1CCN(c2cc(-c3ccc(F)cc3)c3c(n2)CCCCCC3)CC1
inactive: Potency [17] | Potency [14] | Potency [3] | Potency [5] | Potency [18] | Potency [20] | Potency [15] | Potency [6] | Potency [7] | Potency [8] | activity, negative = cytotoxicity [9] -5.78% [at 19 µM] | activity change, negative = inhibition [10] -6.23% [at 19 µM] | viability change, negative = cytotoxic [11] 3.9% [at 15.8 µM] | activation [16] 6.74% [at 15.8 µM] | activity change, negative = cytotoxicity [12] -22.5% [at 15.8 µM] | activity change, negative = cytotoxicity [13] 0.574% [at 19 µM]

CC1(C)C(=O)N(Br)C(=O)N1Br
inactive: outcome [1] | Potency [17] | Potency [14] | Potency [2] | Potency [3] | Potency [4] | Potency [5] | Potency [18] | Potency [15] | Potency [6] | Potency [7] | Potency [8] | Potency [9] | Potency [10] | Potency [11] | Potency [16] | Potency [12]

O=C1NCCN1CCN1CCC(c2cn(-c3ccc(F)cc3)c3ccc(Cl)cc23)CC1
inactive: Potency [7] | Potency [8] | Potency [9]
active: Potency [17] 23.7 µM | Potency [3] 23.7 µM | Potency [5] 33.5 µM | Potency [15] 11.9 µM | Potency [6] 16.9 µM | Potency [10] 26.6 µM | Potency [12] 21.3 µM

COc1cccc(CCc2ccccc2OCC(CN(C)C)OC(=O)CCC(=O)O)c1 (configuration not stated)
inactive: outcome [1] | Potency [14] | Potency [2] | Potency [3] | Potency [4] | Potency [18] | Potency [20] | Potency [15] | Potency [6] | Potency [7] | Potency [8] | Potency [9] | Potency [11] | Potency [16] | Potency [12] | Potency [13]
active: Potency [10] 7.5 µM

ClC/C=C\CCl
inactive: outcome [1] | Potency [17] | Potency [14] | Potency [5] | Potency [18] | Potency [20] | Potency [15] | Potency [6] | Potency [7] | Potency [8] | Potency [9] | Potency [11] | Potency [16] | Potency [19] | Potency [12] | Potency [13]
